Apoferritin bind – qHTS Assay for Identification of Novel General Anesthetics; apoferritin/1-aminoanthracene competitive binding, fluorescence; Potency, µM (doses to about 77.5 µM), inactives show at the top dose activity change, negative = displacement, hits mostly inhibitors; actives 0.074% (n = 350,000); active means well fitted inhibition curve with a large enough effect; inconclusive means small, poorly fitted or top-dose-only effect; inactive means no such curve, though single readings can be large or run the other way; further: potency means the concentration at half of the fitted maximal effect; on the % scale 0 is the no-effect control and ±100 the full control effect; nearly all actives have a fitted effect of over 20% in size
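Read-out: endpoint 1-AMA fluorescence, excitation 380 nm and emission 535 nm, after compounds sit 10 min at room temperature with 10 uM horse-spleen apoferritin in 50% saturated 1-AMA/PBS. Values come from four-parameter Hill fits.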
D2 ag-1 – Beta-Arrestin HTS for Positive Allosteric Modulators of the Human D2 Dopamine Receptor: Agonists. D(2) dopamine receptor (Homo sapiens), P14416. DiscoveRx PathHunter D2 beta-arrestin, luminescence, 90 min; 100% = 57 uM dopamine signal. activation, % (test concentration not listed). actives 0.084% (n = 360,000). AID 624465, 2012; in the data active means activation above about 40%; inconclusive means between about 15% and that limit
Target sequence (P14416 whole entry, looked up): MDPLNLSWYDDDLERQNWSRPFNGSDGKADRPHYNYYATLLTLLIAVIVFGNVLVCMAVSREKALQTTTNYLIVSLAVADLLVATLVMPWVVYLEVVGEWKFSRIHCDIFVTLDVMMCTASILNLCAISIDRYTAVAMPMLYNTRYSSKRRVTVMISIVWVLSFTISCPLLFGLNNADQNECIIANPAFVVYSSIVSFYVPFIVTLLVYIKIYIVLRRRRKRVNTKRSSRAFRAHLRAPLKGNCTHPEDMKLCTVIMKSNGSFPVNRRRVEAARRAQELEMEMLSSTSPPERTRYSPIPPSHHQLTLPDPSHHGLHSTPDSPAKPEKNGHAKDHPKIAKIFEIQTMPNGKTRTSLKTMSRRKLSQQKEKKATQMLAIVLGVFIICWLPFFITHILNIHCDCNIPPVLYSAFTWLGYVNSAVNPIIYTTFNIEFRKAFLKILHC
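DiscoveRx PathHunter D2 beta-arrestin cells (2,100/well) attached overnight, then compound-stimulated 90 min at 37 C in HBSS/10 mM HEPES/0.1% Tween-20 buffer; beta-galactosidase complementation read by luminescence after 1 h at ambient temperature. Dopamine 57 uM final (EC100) as control.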
D2 PAM-1 – HTS Assay for Positive Allosteric Modulators of the Human D2 Dopamine Receptor: Primary Screen for Potentiators. D(2) dopamine receptor (Homo sapiens), P14416. HEK293 T-REx D2, calcium flux, EC20 dopamine potentiation. potentiation, % at 10 µM. actives 0.34% (n = 340,000);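 active means potentiation over 3 SD above the plate norm, cut at about 30% in these data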; further: 0% is about no effect
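Calcium flux readout, no-wash dye, 1 read/s. Inducible HEK293 Trex D2 line, overnight 30 C. Compound alone 180 s (agonist flags), then EC20 dopamine, another 180 s to score potentiation.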
D2 antagonist – HTS Assay for Allosteric Antagonists of the Human D2 Dopamine Receptor: Primary Screen for Antagonists. D(2) dopamine receptor (Homo sapiens), P14416. HEK293 TREx D2 cells, calcium flux, dopamine EC80. inhibition, % at 10 µM. actives 2% (n = 340,000). AID 485344, 2010; in the data active means inhibition above about 30%; inactive means below that, where a call was filed; further: 0% is about no effect
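Overnight-induced (tetracycline, 30 C) HEK293 T-REx cells carrying force-coupled D2 receive a no-wash calcium dye, then compound, then EC80 dopamine at 180 s; signals are read kinetically throughout.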
D2 ag-2 – HTS Assay for Allosteric Agonists of the Human D2 Dopamine Receptor: Primary Screen for Agonists; HEK293 T-REx D2 cells, calcium flux agonist mode; activation, % at 2 µM; actives 0.53% (n = 340,000);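 active means activation over 3 SD above normal in the single-dose calcium agonist read, cut at about 30% in these data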; further: 0% is about no effect
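Calcium-flux readout, 1 cycle/sec over 180 s following compound pin transfer, in inducible HEK293 Trex D2 cells (force-coupled); dopamine controls included. Positive calcium responses during this window marked compounds as potential agonists.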
D2 PAM-2 – Beta-Arrestin HTS for Positive Allosteric Modulators of the Human D2 Dopamine Receptor: Potentiators; D(2) dopamine receptor (Homo sapiens), P14416; DiscoveRx D2 beta-arrestin cells, luminescence, 90 min; 100% = 57 uM dopamine signal; potentiation, % (test concentration not listed); actives 0.23% (n = 360,000); AID 624464, 2012; in the data active means potentiation above about 50%; inconclusive means mostly about 30% to 49%
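D2 cells co-treated with compound plus 50 nM dopamine (EC20) for 90 min at 37 deg C to detect potentiation. Beta-arrestin recruitment was read as enzyme-fragment luminescence after 1 h at ambient temperature. Full response was set by 57 uM dopamine.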
Active calls of the source: *. Compounds with a hit are over-represented: about 2.5% of the library has one in this group of screens.

What do the screens show for `CC(=O)Nc1cc2c(cc1C(=O)c1ccc(C)cc1)OCCO2`?
Apoferritin bind: -13%; D2 ag-1: -3; D2 PAM-1: -6; D2 antagonist: 34*; D2 ag-2: 1; D2 PAM-2: -2

What do the screens show for `COc1ccccc1N1CCN(C2CCCN(C(=O)c3cc(C)oc3C)C2)CC1` (stereo unspecified)?
Apoferritin bind: 3%; D2 ag-1: -1; D2 PAM-1: 2; D2 antagonist: -2; D2 ag-2: -1; D2 PAM-2: -33

What do the screens show for `COc1ccccc1-c1oc2ccccc2c1C#CC(C)(C)O`?
D2 ag-1: -2; D2 PAM-1: -18; D2 antagonist: 52*; D2 ag-2: 0; D2 PAM-2: -7

How did CC(=O)N1CCN(C(=O)c2cccc(S(=O)(=O)Nc3c(C)n(C)n(-c4ccccc4)c3=O)c2)CC1 do in these assays?
D2 ag-1: 1; D2 PAM-1: -5; D2 antagonist: 51*; D2 ag-2: 0; D2 PAM-2: -14

Results for C=C(C)C(=O)OC1(C(F)(F)F)Oc2cc(C)ccc2NC1=O (stereo unspecified) ?
Apoferritin bind: 18µM*; D2 ag-1: -3; D2 PAM-1: 3; D2 antagonist: -4; D2 ag-2: 2; D2 PAM-2: -5

Results for NC(=O)CC(NC(=O)c1cccc(Br)c1)c1ccc(N2CCC(N3CCCCC3)CC2)c([N+](=O)[O-])c1 (stereo unspecified) ?
Apoferritin bind: -14%; D2 ag-1: -2; D2 PAM-1: 6; D2 antagonist: 0; D2 ag-2: 1; D2 PAM-2: -13

How did COC(=O)c1sccc1NC(=O)Cc1ccc(OC)c(OC)c1 do in these assays?
Apoferritin bind: -5%; D2 ag-1: 4; D2 PAM-1: 12; D2 antagonist: 3; D2 ag-2: 7; D2 PAM-2: -15

Results for CC(=O)Nc1ccc(CNc2nc(NC(C)C)nc3cc(-c4ccccc4)sc23)cc1 ?
D2 ag-1: 6; D2 PAM-2: -3

Results for CN1CCN(c2ccccc2/C=C2/C(=O)Nc3ccccc32)CC1 ?
Apoferritin bind: 0%; D2 ag-1: -4; D2 PAM-1: -26; D2 antagonist: 37*; D2 ag-2: 3; D2 PAM-2: -13

How did CC(C(=O)Nc1ccc(N2CCOCC2)cc1)N1C(=O)c2ccccc2C1=O (stereo unspecified) do in these assays?
Apoferritin bind: 1%; D2 ag-1: 0; D2 PAM-1: -5; D2 antagonist: -3; D2 ag-2: 1; D2 PAM-2: -7

What do the screens show for `COc1ccc(C2(C(=O)Nc3ccc(S(N)(=O)=O)cc3)CCCC2)cc1`?
Apoferritin bind: -12%; D2 ag-1: -4; D2 PAM-1: 2; D2 antagonist: 0; D2 ag-2: 0; D2 PAM-2: -6

What do the screens show for `CCOC(=O)C1CCCN(C(=O)C2CCN(S(=O)(=O)c3cnc[nH]3)CC2)C1` (stereo unspecified)?
Apoferritin bind: -12%; D2 ag-1: 0; D2 PAM-1: 8; D2 antagonist: -3; D2 ag-2: 1; D2 PAM-2: 14

Results for CCOC(=O)[C@@H]1[C@H]2COc3ccc(Br)cc3[C@H]2N2C(=O)N(c3ccc(Br)cc3)C(=O)[C@]12C ?
Apoferritin bind: -11%; D2 ag-1: 1; D2 PAM-1: -11; D2 antagonist: -4; D2 ag-2: 0; D2 PAM-2: -27

Results for N#C/C(=C/c1ccc(-c2ccccc2)o1)c1nc(-c2cccs2)cs1 ?
Apoferritin bind: -6%; D2 ag-1: 2; D2 PAM-1: 10; D2 antagonist: -16; D2 ag-2: 87*; D2 PAM-2: 3
